The text below walks through data of PubChem BioAssay (Tox21).

Inconclusive results are not listed. Where a call stands in place of a potency, no number is given. Values without a mark were called inactive. Activity calls are given as the source filed them. Calls follow the shape of the dose curve; as a rule, active = well fitted cell-killing curve with a large enough effect in the repeat runs; inconclusive = weak or mixed curves; inactive = no such curve, though single readings can be large or run the other way.
Potency is read from the fitted curve at half-maximal effect.

The test can be described thus: qHTS assay to identify small molecule agonists of the peroxisome proliferator-activated receptor delta (PPARd) signaling pathway - cell viability counter screen (AID 743211). Also: nearly all actives have a fitted effect of over 55% in size. Conditions: PPARd-bla HEK293H viability, CellTiter-Glo luminescence, 17 h; series mostly up to 62.6 µM. An excerpt: U.S. Tox21 Program National Center for Advancing Translational Sciences [NCATS] NIH Chemical Genomics Center [NCGC] U.S. Environmental Protection Agency [EPA] National Institutes of Environmental Health Sciences [NIEHS] National Toxicology Program [NTP] U.S. Food and Drug Administration [FDA] Tox21 Assay Overview: The peroxisome proliferator-activated receptors (PPARs) are lipid-activated transcription factors of the nuclear receptor superfamily with three distinct subtypes namely PPAR alpha, PPAR delta (PPARd) and PPAR gamma. All these subtypes heterodimerizes with Retinoid X receptor (RXR) and have different physiological functions. […] To identify the compounds that activate PPAR-delta signaling, GeneBLAzer PPAR delta UAS-bla HEK293H cell line (Invitrogen, Carlsbad, CA, USA) containing a beta-lactamase reporter gene under the control of an Upstream Activator Sequence (UAS) was used to screen the Tox21 compound library. The cytotoxicity of the Tox21 compound library against the PPARd-bla cell line was tested in parallel by measuring the cell viability using CellTiter-Glo assay (Promega, Madison, WI) in the same wells.
Tox21 Assay Protocol Summary: PPARd-bla cells were dispensed at 3000 cells/6uL/well in 1536-well black wall/clear bottom plates using a Multidrop Combi (Thermo Fisher Scientific, Waltham, MA) dispenser. After the assay plates were incubated at 37 C and 5% CO2 for 5 h, 23 nL of compounds dissolved in DMSO, positive controls or DMSO only was transferred to the assay plate by a Pintool station (Kalypsys, San Diego, CA). The assay plates were incubated at 37C for 17 h. After 1 uL of LiveBLAzerTM B/G FRET substrate was added using a Bioraptr Flying Reagent Dispenser (FRD) workstation (Beckman Coulter, Indianapolis, IN, USA), the plates were incubated at room temperature for 2 h, and fluorescence intensity was measured by an Envision plate reader (PerkinElmer, Shelton, CT). For cell viability readout that measures cytotoxicity, 3 ul/well of CellTiter-Glo reagent was added into the assay plates using a Bioraptr FRD. After 30 min incubation at room temperature, the luminescence intensity in the plates was measured using a ViewLux plate reader (PerkinElmer).
In general terms: In qHTS, concentration-response curves come from the screen itself.
Regarding `CC1=CCCC(C)(C)C12CCC(C)O2` (stereo not given), the Potency result is “inactive”.

For `NS(=O)(=O)c1ccc(N2CCCCS2(=O)=O)cc1`, the Potency result is “inactive”.

As for `COc1cc(Cl)c(OC)cc1N`, the Potency entry was “inactive”.

With `COc1cc2c(cc1OC)C(C(C(=O)N(CCc1ccc(OC)c(OC)c1OC)CCc1ccc(OC)c(OC)c1OC)c1ccccc1)=NCC2` (stereo not given), the Potency entry is “inactive”.

In the case of `CCCCCCOC(=O)NC(=N)c1ccc(NCc2nc3cc(C(=O)N(CCC(=O)OCC)c4ccccn4)ccc3n2C)cc1`, the Potency was 21.1 µM (active).

Turning to `CC(C)(COC(=O)c1ccccc1)COC(=O)c1ccccc1`, the Potency result is “inactive”.

Take `O=C1[C@H]2CCCC[C@H]2C(=O)N1CCCCN1CCN(c2nsc3ccccc23)CC1`: the Potency entry is “inactive”.

Regarding `C/C(=C(\CCOP(=O)(O)O)SC(=O)c1ccccc1)N(C=O)Cc1cnc(C)nc1N`, the activity change, negative = cytotoxicity was 2.72% [at 5.95 µM].

As for `Clc1ccc2c(c1)CCc1cccnc1C2=C1CCNCC1`, the Potency is 26.6 µM (active).

Take `Cn1c(=O)cc(Oc2ccc(F)cc2F)c2cnc(NCC(C)(C)O)nc21`: the Potency result is “inactive”.

Regarding `O=C(O)CNCC(=O)O`, the activity change, negative = cytotoxicity was -8.65% [at 5.95 µM].

For `CCCCC(=O)OCC(=O)[C@H]1[C@H](C)C[C@H]2[C@@H]3C[C@H](F)C4=CC(=O)C=C[C@]4(C)[C@@]3(F)[C@@H](O)C[C@@]21C`, the Potency entry was “inactive”.

As to `CCOC(=O)c1cccnc1`, the Potency entry was “inactive”.

Consider `CN(Cc1ccc(C(C)(C)C)cc1)Cc1cccc2ccccc12`, for which the Potency was 29.8 µM (active).

`O=C(CS)Nc1ccccc1`: the Potency result is “inactive”.

`O=C(O)C1(C(=O)O)CCC1.[NH2-].[NH2-].[Pt+2]`: the Potency entry is “inactive”.

In the case of `C=C(C)C(=O)OCC`, the Potency entry was “inactive”.

Turning to `Nc1ccccc1S(=O)(=O)c1ccccc1`, the Potency entry was “inactive”.

For the compound `CCC(=O)O[C@]1(C(=O)CCl)[C@@H](C)C[C@H]2[C@@H]3CCC4=CC(=O)C=C[C@]4(C)[C@@]3(F)[C@@H](O)C[C@@]21C`, the Potency entry is “inactive”.

On to `COc1ccc(C(=O)N2CCN(CC(=O)N3CCOCC3)CC2)cc1`, for which the Potency entry was “inactive”.

For `CC(C)(C)OCC1CO1` (stereo not given), the Potency entry was “inactive”.

On to `c1ccc(CNCCNCc2ccccc2)cc1`, for which the Potency entry is “inactive”.

As for `COc1cc(Cl)ccc1Oc1ccc(Cl)cc1Cl`, the Potency was 47.6 µM (active).

On to `CC(=O)OC[C@H]1O[C@@H](n2ncc(=O)[nH]c2=O)[C@H](OC(C)=O)[C@@H]1OC(C)=O`, for which the Potency result was “inactive”.

In the case of `Cc1oc(-c2ccccc2)nc1CCOc1cccc2c1ccn2CCC(=O)O`, the Potency result was “inactive”.

Regarding `COc1ccc(C)cc1[N+](=O)[O-]`, the Potency entry was “inactive”.

On to `CCOC(=O)Cc1cccc2ccccc12`, for which the Potency entry is “inactive”.

On to `O=C1OC(=O)C2C3C=CC(C3)C12` (stereo not given), for which the Potency result was “inactive”.

As to `NCc1ccccc1Sc1ccccc1CO`, the Potency result is “inactive”.

`O=C(O)c1ccc(-n2nc(-c3ccccc3O)nc2-c2ccccc2O)cc1`: the Potency result was “inactive”.

In the case of `CCCCCCCCCCCCN1CCCCCC1=O`, the Potency entry is “inactive”.

In the case of `CNCCCN1c2ccccc2CCc2ccccc21`, the Potency is 26.6 µM (active).

On to `COc1ccnc(CS(=O)c2nc3ccc(OC(F)F)cc3[nH]2)c1OC` (stereo not given), for which the Potency entry is “inactive”.

For `CCC(C)O` (stereo not given), the Potency entry was “inactive”.

Consider `COCC(C)OC(C)=O` (stereo not given), for which the Potency entry was “inactive”.

For `CC1=CC=C(C(C)C)CC1`, the Potency entry was “inactive”.

Turning to `CCCCCCCC#N`, the Potency result is “inactive”.

Consider `O=C(NCCO[N+](=O)[O-])c1cccnc1`, for which the Potency entry was “inactive”.

As for `CCN(CC)c1ccc2c(-c3ccccc3C(=O)O)c3ccc(=[N+](CC)CC)cc-3oc2c1`, the Potency result is “inactive”.

With `C#CCN(C)CCCOc1ccc(Cl)cc1Cl`, the Potency entry was “inactive”.
